“And” between values parts separate entries of the source, which are not always exact repeats. Equal values may be shown once. Where a structure was tested more than once in an assay, its records may differ in their call. The source made the active and inactive calls. The calls were made as follows: active = hit-call score of the fitted dose curve at least 0.9, where 1 is the maximum; inactive = score below 0.9.
Each compound was assayed against Estrogen receptor (Homo sapiens) (UniProt P03372) (assay: OT_ERa_GFPERaERE_0480: Odyssey Thera (OT) 8-hour HeLa Transcription Induction Assay for Estrogen Receptor (AID 2283381)).
Estrogen receptor (Homo sapiens), sequence (P03372 whole entry, looked up): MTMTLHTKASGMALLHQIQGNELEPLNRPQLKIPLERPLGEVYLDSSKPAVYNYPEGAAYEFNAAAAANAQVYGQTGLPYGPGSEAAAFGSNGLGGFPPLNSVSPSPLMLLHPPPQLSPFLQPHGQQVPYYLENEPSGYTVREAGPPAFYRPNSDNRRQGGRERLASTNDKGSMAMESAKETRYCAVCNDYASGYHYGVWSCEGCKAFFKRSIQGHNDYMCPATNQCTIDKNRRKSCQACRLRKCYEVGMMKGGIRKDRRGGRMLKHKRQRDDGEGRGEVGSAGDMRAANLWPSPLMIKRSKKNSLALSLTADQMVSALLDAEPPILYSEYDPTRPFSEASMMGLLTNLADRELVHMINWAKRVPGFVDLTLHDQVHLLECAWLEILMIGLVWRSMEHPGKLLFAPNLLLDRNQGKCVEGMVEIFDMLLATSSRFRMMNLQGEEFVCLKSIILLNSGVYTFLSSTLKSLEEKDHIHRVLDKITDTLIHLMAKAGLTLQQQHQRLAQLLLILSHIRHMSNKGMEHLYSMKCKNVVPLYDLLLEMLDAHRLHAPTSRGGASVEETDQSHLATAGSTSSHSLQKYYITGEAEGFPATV
Description: OT_ERa_GFPERaERE_0480 is a cell-based, single-readout assay that uses HeLa, a human cervix cell line, with measurements taken at 8 hours after chemical dosing in a 384-well plate.OT_ERa_GFPERaERE_0480 is one of one assay component(s) measured or calculated from the OT_ERa_GFPERaERE_0480 assay. It is designed to make measurements of fluorescent protein induction, a form of inducible reporter, as detected with optical microscopy: fluorescence microscopy signals by Microscopy technology.Data from the assay component OT_ERa_GFPERaERE_0480 was analyzed into 1 assay endpoint. This assay endpoint, OT_ERa_EREGFP_0480, was analyzed in the positive analysis fitting direction relative to DMSO as the negative control and baseline of activity. Using a type of inducible reporter, measures of receptor for gain-of-signal activity can be used to understand the reporter gene at the pathway-level as they relate to the gene ESR1. Furthermore, this assay endpoint can be referred to as a primary readout, because the performed assay has only produced 1 assay endpoint. To generalize the intended target to other relatable targets, this assay endpoint is annotated to the nuclear receptor intended target family, where the subfamily is steroidal.
All assay endpoints are quantified using high content image analysis algorithms.

Row | Compound | outcome | AC50
1 | OC1CCCCC1 | inactive | –
2 | CC(C)CCCCCCOC(=O)CCCCC(=O)OCCCCCCC(C)C | inactive | –
3 | CCc1ccc(CCOc2ccc(CC3SC(=O)NC3=O)cc2)nc1 (stereo not given) | inactive | –
4 | CCCCCCCCOC(=O)CCCCCCCCC(=O)OCCCCCCCC | inactive | –
5 | Cc1ccc(S(=O)(=O)O)c(C)c1 | inactive | 24 µM (active)
6 | COC(=O)CCCCC(=O)OC | inactive | –
7 | CC(O)C(=O)O (stereo not given) | inactive | –
8 | CCC(C)(C)C1CCC(O)CC1 (stereo not given) | inactive | 16.2 µM (active) and 40.9 µM (active)
9 | CC#C[C@]1(O)CC[C@H]2[C@@H]3CCC4=CC(=O)CCC4=C3[C@@H](c3ccc(N(C)C)cc3)C[C@@]21C | inactive | –
10 | OCCC(F)(F)C(F)(F)C(F)(F)C(F)(F)C(F)(F)C(F)(F)F | inactive | –
11 | CC(C)(C)CC(C)(C)c1ccc(O)c(-n2nc3ccccc3n2)c1 | inactive | –
12 | O=C(OCCOCCOC(=O)c1ccccc1)c1ccccc1 | inactive | –
13 | NC(=O)N1C(=O)C(C(=O)c2cc(Cl)cs2)c2cc(F)c(Cl)cc21 (stereo not given) | inactive | –
14 | CC(C)(C)c1ccc(O)c(C(C)(C)C)c1 | inactive | –
15 | Cc1oc(-c2ccccc2)nc1CCOc1ccc(C[C@H](Nc2ccccc2C(=O)c2ccccc2)C(=O)O)cc1 | – | 82.9 µM (active)
16 | CCCCCCCCCCCCCC[N+](C)(C)C | inactive | –
17 | c1ccc2c(c1)Cc1ccccc1-2 | inactive | –
18 | CN1CCC[C@H]1c1cccnc1 | inactive | –
19 | ClC1=C(Cl)C(Cl)(Cl)C(Cl)=C1Cl | inactive | –

Row | Compound | outcome | AC50
20 | CN(C)C=O | inactive | –
21 | CCN(CC)CCNc1ccc(CNC=O)c2sc3ccc(OC)cc3c(=O)c12 | inactive | –
22 | CCCCC(CC)COC(=O)CCCCC(=O)OCC(CC)CCCC (stereo not given) | inactive | –
23 | CCCCC(CC)COC(=O)CCCCC(=O)OCc1ccccc1 (stereo not given) | inactive | –
24 | CCCCCCCC(=O)O | – | 22.1 µM (active)
25 | CCCCCCCCCCCCc1ccccc1S(=O)(=O)O | – | 96 µM (active)
26 | c1ccc2cc3c(ccc4ccccc43)cc2c1 | inactive | –
27 | COc1ccc([N+](=O)[O-])cc1N | inactive | –
28 | CCCCCCCCCCCCN1CCCC1=O | inactive | –
29 | CCOC(=O)CC(O)(CC(=O)OCC)C(=O)OCC | inactive | –
30 | O=[N+]([O-])c1ccc(O)cc1 | inactive | –
31 | COCC(C)OCC(C)O (stereo not given) | inactive | –
32 | CCCCCCCCC(=O)O | inactive | –
33 | C=C(C)C(=O)OCCC(F)(F)C(F)(F)C(F)(F)C(F)(F)C(F)(F)C(F)(F)F | inactive | –
34 | CC[C@H](C)[C@@H](C(=O)O)n1sc2ccccc2c1=O | inactive | –
35 | Cc1cc(C)c(O)c(C)c1 | inactive | –
36 | O=C(O)c1ccccc1C(c1ccc(O)cc1)c1ccc(O)cc1 | inactive | –
37 | CC(=O)NC1(c2cccc(F)c2)CCN(CC[C@@]2(c3ccc(Cl)c(Cl)c3)CN(c3ccccc3)C(=O)CO2)CC1 | inactive | –
38 | CCCCCCCCCCCCCCCS(=O)(=O)Oc1ccccc1 | inactive | –

Source: PubChem BioAssay (EPA / NIEHS)
